Assay outcomes as filed in PubChem.
Only a selection was taken, and hits are over-represented in it overall.
FECH block: human FECH heme synthesis enzyme inhibition; P22830; 3.3% of 20,000 active; purified FECH, Ni-mesoporphyrin absorbance 550 nm; calls only at 10 µM (by protocol);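 active = enzyme reaction rate more than 3 SD below the solvent-only control wells on the same plate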;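 note: lower slope than DMSO wells means FECH inhibition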
Target sequence (P22830 whole entry, looked up): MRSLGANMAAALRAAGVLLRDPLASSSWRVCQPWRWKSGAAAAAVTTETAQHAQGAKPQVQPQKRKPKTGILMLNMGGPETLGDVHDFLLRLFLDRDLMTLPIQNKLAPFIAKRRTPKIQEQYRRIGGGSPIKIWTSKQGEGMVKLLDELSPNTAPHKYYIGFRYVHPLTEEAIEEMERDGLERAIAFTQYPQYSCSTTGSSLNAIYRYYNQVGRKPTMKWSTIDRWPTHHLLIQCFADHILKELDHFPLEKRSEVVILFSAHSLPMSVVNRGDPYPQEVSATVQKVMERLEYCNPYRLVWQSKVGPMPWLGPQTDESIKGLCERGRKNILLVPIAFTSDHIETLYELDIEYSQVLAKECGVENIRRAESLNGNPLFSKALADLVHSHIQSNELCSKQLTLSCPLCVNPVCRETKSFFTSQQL
* hit, by the source's call; i = inactive; + = active, no number.

SMILES	FECH block
COC(=O)c1ccc(NC(=O)CN2CCCN(Cc3ccccc3)S2(=O)=O)cc1	i
Cn1c(=O)c(C(=O)N2CCN(C3CCCCC3)CC2)nc2ccccc21	i
CC(C)NC(=O)C1CCN(c2ccc(-c3cccs3)nn2)CC1	i
COc1ccc(CNS(=O)(=O)c2cc(N3C(=O)CCS3(=O)=O)ccc2C)cc1OC	+
Cc1ccsc1CCNC(=O)C1CCCN1c1nnc(N2CCCC2=O)s1 (centres undefined)	i
O=S(=O)(Nc1nc2n(n1)C(c1ccc(F)cc1)C=C(c1ccccc1)N2)c1ccccc1 (centres undefined)	i
CCc1c(C)nc2ncnn2c1Sc1ccccc1NC(=O)c1ccc(F)cc1	+
O=c1c(Nc2ccccc2F)c(-c2ccc3c(c2)CCCC3)c1=O	+
Cc1ccc(-c2cc(N3CCN(S(=O)(=O)c4ccc(F)cc4)CC3)ncn2)cc1	i
Cc1ccc(N2CC(NC(=O)c3ccccc3Br)CC2=O)cc1 (centres undefined)	i
COCC(C)N(Cc1ccccc1OC)C(=O)c1ccc2ncccc2c1 (centres undefined)	i
CN(C)S(=O)(=O)N1CCC(c2nc3ccccc3s2)CC1	i
c1ccc(CN2CCCN(Cc3cc4n(n3)CCCNC4)CC2)nc1	i
COc1ccc(Cl)cc1N(C)C(=O)C1CCCN(c2ncnc3c2nc2n3CCCCC2)C1 (centres undefined)	i
COCCNC(=O)c1ccc(CN2C(=O)CCn3nc(-c4ccccc4)cc32)cc1	i
Cc1nc(C(=O)N2CC[C@@H](c3ccc4ccccc4c3)[C@H](O)C2)c(C)o1	i
CC(Cc1cn(CCn2[nH]c(=O)ccc2=O)nn1)c1ccccc1 (centres undefined)	i
Cc1cccc(C)c1NC(=O)CN1CCN(Cc2ccc(F)cc2Cl)S1(=O)=O	i
Cc1ccc(NC(=O)CNCCNc2ncccc2C)c(C)c1	+
CN1C(=O)C2(CCN(C(=O)COCC3CCCCO3)CC2)c2ccccc21 (centres undefined)	+
COc1cccc(NS(=O)(=O)c2ccc3c(c2)CCN3C(=O)CCC(=O)N2CCCCCC2)c1	i
CCn1ccnc1CNC(=O)COc1c(C)ccc(C)c1C	i
Cc1ccc(NS(=O)(=O)c2cc(N3C(=O)CCS3(=O)=O)ccc2C)cc1	i
CCCc1nc2nc[nH]n2c(=O)c1NC(=O)Nc1cc(OC)cc(OC)c1	i
COc1ccc(C)cc1Nc1c(-c2ccc3c(c2)CCCC3)c(=O)c1=O	i
SMILES	FECH block
Cc1ccc(NCc2ccc3[nH]c(-c4ccc(F)cc4)c(C)c3c2)nn1	i
CCc1ccc2c(c1)-c1ccccc1S(=O)(=O)N2CC(=O)NCCSC1CCCCC1	i
CCN1C(SCC(=O)Nc2c(C)cccc2C)=NS(=O)(=O)c2ccccc21	+
COc1cc(OC)c(Nc2c(-c3ccc4c(c3)CCCC4)c(=O)c2=O)cc1Cl	i
CCCn1cnc2nc(CSc3ccccc3NC(=O)c3cccc(Br)c3)cc(=O)n21	+
O=C(CCN1CCCCO1)NCC(c1ccccc1)C1CCCC1 (centres undefined)	+
Cc1cc(NC(=O)C2CCN(c3ccc(-c4ccc(Br)s4)nn3)CC2)no1	i
CCOC(=O)CCc1c(C)nc2nc(CNc3ccc(F)cc3)[nH]n2c1=O	i
CCCc1ccc(S(=O)(=O)NCc2nc3cccnc3n2Cc2ccccc2)cc1	+
CCOc1ccc(NC(=O)CN2CCCN(Cc3ccccc3)S2(=O)=O)cc1	+
Cc1ccc(Nc2cc(C)nc(Nc3ccc(NC(=O)c4ccc(-c5ccccc5)cc4)cc3)n2)cc1	i
Cc1cc(CC(C)Nc2nccc(C3CCCC3)n2)n[nH]1 (centres undefined)	i
O=C(CN1CCN(Cc2ccc(F)cc2Cl)S1(=O)=O)Nc1ccc(Cl)cc1F	i
O=c1c2c(nc3nc(CNc4ccccc4F)[nH]n13)CCC2	i
NCC1CCN(Cc2ccnc3ccccc23)C1 (centres undefined)	i
Cc1ccccc1-c1nc2nc(CN3CCOCC3)cc(=O)n2[nH]1	i
COCC1(Cn2cnc(-c3ccccc3)c2-c2cccc3cnccc23)CC1	+
Cc1ccc(-n2c(=O)n(Cc3ccccc3)c3c(C(N)=O)nc(-c4ccc(Cl)cc4)nc32)cc1C	i
CSc1nc(Nc2ccccc2)c(C#N)c(-c2ccc(Cl)cc2)n1	i
Cc1ccc2c(c1)c(CNC1CCN(Cc3ccccn3)CC1)nn2C	i
COc1cc(NC(=O)CN2CCCN(Cc3ccc(C)cc3)S2(=O)=O)cc(OC)c1	i
Cc1ccc(S(=O)(=O)NCCn2c(C(F)(F)F)nc3cccnc32)cc1C	i
CCc1cc(Sc2ccc(NC(C)=O)cc2)n2ncnc2n1	i
CCCc1cc(=O)n2[nH]c(CNc3ccc(F)cc3)nc2n1	+
C=CCOc1cccc(NC(=O)CN2c3ccc(Br)cc3-c3ccccc3S2(=O)=O)c1	i
SMILES	FECH block
COc1ccc(C(=O)N2C[C@@H](O)[C@H](NC3CCC(O)CC3)C2)cc1 (some centres undefined)	i
CCN(CC)c1ncccc1CNC(=O)[C@H]1[C@@H]2C=C[C@@]3(CN(C)C(=O)[C@@H]13)O2	i
COc1cccc(NCc2cc(=O)n3[nH]c(NCc4ccccc4)nc3n2)c1	i
Cc1cccc(N(Cc2nc3nc(C)cc(C)n3n2)C(=O)Cc2ccccc2)c1	i
Cc1ccc(OCC(=O)Nc2cccc(OCc3cc(=O)n4cc(Cl)ccc4n3)c2)cc1C	i
CC(C)(C)c1ccc(-c2nc3nc(CN4CCOCC4)cc(=O)n3[nH]2)cc1	i
CN(Cc1cnc(N)nc1)Cc1cn[nH]c1-c1ccccc1	i
O=C(c1ccccc1)N1CCC(NCc2cnn(Cc3ccccc3)c2)CC1	i
COCCNC(=O)CSCc1nc(-c2ccc(Cl)cc2)no1	i
CC(C)CNC(=O)c1nc[nH]c1C(=O)NCC(C)(C)C	i
Cc1ccc2cc(-c3noc(CCC(=O)N4CCCC(C)C4)n3)c(=O)[nH]c2c1 (centres undefined)	i
Cc1cccc(NC(=O)CC(=O)NC[C@@H]2CCCO2)c1C	i
CCOc1ccc(NC(=O)NCCn2c(-c3ccncc3)nc3cccnc32)cc1	i
Cc1ccc(-c2n[nH]c(CCc3ccccc3)n2)cc1N1CCNC1=O	i
Cc1ccc(-c2nc3cccnc3n2CCNS(=O)(=O)c2ccc(C)c(C)c2)cc1	+
Cc1cccc(N2CCN(C(=O)c3nc4ccccc4n(C)c3=O)CC2)c1C	i
